# Sampled rows, rich in hits. Any-hit rate of the full collection: about 3.2%.
# rRNA inh HTS: inhibits bacterial ribosomal RNA function over humanized ribosomes; E. coli WT GFP vs humanized-ribosome RFP mutants, fluorescence, 24 h; stronger effect = lower value; DMSO median 0, no signal -100; GFP signal change (wild-type ribosome), % (concentration not given with the values); 350,000 tested, 1.6% active;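 active = significant combined selectivity score with lowered wild-type GFP, culture density cut under 30%, mutant RFP and density less affected; inactive = any of these conditions unmet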
# PGC1a acetyl inh: modulators of PGC1a acetylation | 350,000 tested, 0.17% active | AID 651687 | inhibition, % at 15.6 µM | U2OS PGC1a acetylation, AlphaScreen anti-acetyl-lysine; with virally co-expressed GCN5 acetyltransferase;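 active = every replicate shows inhibition of at least 40%; inconclusive = mean inhibition at least 40% but some replicate below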;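 also: 0% = neutral control wells and 100% = positive control wells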
# ERAP1 inh: ERAP1 (human) enzyme inhibition. recombinant ERAP1, Leu-AMC fluorescence, 60 min. inhibition, % at 10.7 µM. Q9NZ08. AID 652197. 340,000 tested, 0.15% active;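 active = mean replicate inhibition of at least 30%, or all replicates individually reaching that 30% level; inactive = mean below 30% and not every replicate reaching it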;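 also: 0% = neutral control wells and 100% = L-leucinethiol positive control wells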
# Target sequence (Q9NZ08 whole entry, looked up): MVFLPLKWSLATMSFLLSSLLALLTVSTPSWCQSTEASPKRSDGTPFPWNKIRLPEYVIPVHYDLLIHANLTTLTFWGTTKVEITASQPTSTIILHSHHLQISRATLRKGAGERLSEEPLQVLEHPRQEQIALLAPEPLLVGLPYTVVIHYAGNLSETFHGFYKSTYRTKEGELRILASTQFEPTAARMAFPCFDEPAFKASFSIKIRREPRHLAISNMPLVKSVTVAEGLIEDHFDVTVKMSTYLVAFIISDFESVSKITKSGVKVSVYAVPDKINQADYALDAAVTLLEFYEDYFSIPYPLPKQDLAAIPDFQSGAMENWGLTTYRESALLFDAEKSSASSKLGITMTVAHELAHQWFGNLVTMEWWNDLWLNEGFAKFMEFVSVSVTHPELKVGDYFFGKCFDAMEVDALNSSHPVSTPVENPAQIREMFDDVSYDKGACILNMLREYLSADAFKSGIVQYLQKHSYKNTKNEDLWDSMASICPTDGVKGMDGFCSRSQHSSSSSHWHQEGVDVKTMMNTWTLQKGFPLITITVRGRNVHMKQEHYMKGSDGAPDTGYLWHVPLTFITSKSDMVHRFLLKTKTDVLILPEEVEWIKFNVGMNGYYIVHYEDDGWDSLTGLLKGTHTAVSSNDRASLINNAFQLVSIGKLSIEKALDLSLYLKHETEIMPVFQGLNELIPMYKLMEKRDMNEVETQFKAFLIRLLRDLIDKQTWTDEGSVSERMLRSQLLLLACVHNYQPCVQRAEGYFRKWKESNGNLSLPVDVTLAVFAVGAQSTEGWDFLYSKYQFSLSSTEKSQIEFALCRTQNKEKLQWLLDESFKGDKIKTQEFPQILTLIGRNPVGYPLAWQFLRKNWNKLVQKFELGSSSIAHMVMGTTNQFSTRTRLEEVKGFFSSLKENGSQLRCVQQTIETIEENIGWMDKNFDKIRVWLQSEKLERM
# DENV2 CPE rescue: protects cells from dengue virus 2 cytopathic effect; DENV2-infected cells, cytopathic effect rescue, plate reader; CPE inhibition, % at 9.99 µM; 350,000 tested, 1.7% active; in the data active = CPE inhibition above about 20%, passing the limit was not always enough; inconclusive = no clear call, values can overlap the other calls; tested in BHK-21 cells;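 also: 0% = median of neutral control wells and 100% = median of positive control wells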
# CaV13 FRET inh: Disruptors of the CACNA1D IQ motif to Ca2+-dependent inactivation inhibitor domain association, primary screening, Förster resonance energy transfer in intact living …. HEK cells, CFP/YFP FRET ICDI-IQ, plate reader, 10 min; percent FRET-ratio fall versus neutral wells. inhibition, % at 12.3 µM. 340,000 tested, 0.098% active. AID 743397;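 active = mean replicate inhibition of at least 30% and at least 1% of replicates passing that level; inconclusive = only one of the two criteria is met; inactive = neither criterion is met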;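 also: 0% = median of the neutral control wells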
# INS-1E GSIS act: primary screen for activators of insulin secretion dependent on glucose, INS-1E cells, GLuc reporter luminescence | activation, % at 16.6 µM | AID 743287 | 370,000 tested, 0.61% active | INS-1E GLuc reporter insulin secretion, 2-3 h;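 active = lowest replicate activation of at least 40%, so every replicate reaches that level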;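 also: 0% = median of neutral control wells and 100% = median of IBMX positive control wells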
# The depositor's hits bear a star; u = inconclusive; x = no result given.
SMILES,rRNA inh HTS,PGC1a acetyl inh,ERAP1 inh,DENV2 CPE rescue,CaV13 FRET inh,INS-1E GSIS act
O=S(=O)(NC[C@@H]1CC[C@@H]2[C@@H](CN2Cc2cccc(-c3ccccn3)c2)O1)c1ccccc1,x,x,1,-5,x,x
CCOC(=O)[C@@H]1[C@@H]2C=C[C@]3(O2)[C@H](C(=O)NCc2ccccc2)N(CCCCCCO)C(=O)[C@@H]13,x,11,3,1,x,x
Cc1cc(NC(=S)N(Cc2ccc(Cl)cc2)Cc2ccc(C(=O)O)cc2)ccc1Cl,-58,13,1,-4,-5,-37
CCCN1[C@H](C(=O)N2CCN(C)CC2)[C@@H](CO)[C@@H]2Cn3c(ccc(-c4ccccc4F)c3=O)[C@@H]21,2,x,2,-4,x,6
N#C[C@@H]1[C@H](c2ccc(C#Cc3ccc(F)cc3)cc2)[C@@H](CO)N1C(=O)C1CCCC1,0,-27,3,51*,x,20
O=C(C[C@H]1C[C@@H]2c3cc(NC(=O)C4CCOCC4)ccc3O[C@@H]2[C@@H](CO)O1)NCCc1ccccc1,-1,3,0,6,x,0
COc1cc(C2(c3ccc(O)c(OC)c3)C(=O)Nc3c(Br)cc(Br)cc32)ccc1O,-48*,x,6,-5,-15,1
Cc1noc(C)c1NC(=O)N(C)C[C@H]1Oc2c(NC(=O)Nc3ccc(F)cc3)cccc2C(=O)N([C@H](C)CO)C[C@H]1C,-5,5,-4,-10,x,6
CCOc1cc(/C=N/NC(=O)C(=O)NC2CC2)cc(Br)c1O,8,-6,3,47*,-5,3
Cc1ccccc1S(=O)(=O)N1CC(=O)N2[C@H](CO)[C@H](c3ccc(C#Cc4ccccc4)cc3)[C@H]2C1,5,-12,0,24*,x,8
CCc1ccccc1NC(=O)CN1CCN(C(=O)CN2C(=O)NC3(CCCCC3C)C2=O)CC1 (stereo not drawn),-1,5,0,-4,-2,0
C[C@@H]1CN([C@H](C)CO)C(=O)c2cc(Br)cnc2O[C@H]1CN(C)S(=O)(=O)c1ccccc1,-5,10,1,-9,x,12
COc1ccc(C2CC(c3ccc(OC)c(OC)c3)=NN2C(=O)c2ccccc2)cc1 (stereo not drawn),-7,2,0,20,-20,67*
Cc1c(C)c2c(OCC(=O)N3CCC(O)CC3)cc3c(c2oc1=O)CCC(C)(C)O3,x,-8,x,47*,x,32
O=C(NNC(=O)c1ccc2ccccc2c1)c1cccc(F)c1,-5,-8,1,-4,-10,-15
O=C1C=C(Nc2ccc(Cl)cc2Cl)CC(c2ccco2)C1 (stereo not drawn),-22*,-11,-1,0,-2,-14
Cc1ccc(Nc2nc(N)c([N+](=O)[O-])c(N3CCCC(C)C3)n2)cc1C (stereo not drawn),x,x,x,x,-7,60*
COC(=O)CSc1nnc(-c2ccc(NS(=O)(=O)c3ccccc3)cc2)o1,x,4,x,x,-2,x
CCN(CC)S(=O)(=O)c1ccc(N2CCN(c3cccc(OC)c3)CC2)c([N+](=O)[O-])c1,x,4,x,x,-5,-20
COc1ccc(NCC(O)COc2ccc(C(C)(C)C)cc2)cc1 (stereo not drawn),-30,-8,0,-8,-3,-41
COc1ccc(S(=O)(=O)Nc2ccc3c(c2)C(=O)N([C@@H](C)CO)C[C@@H](C)[C@@H](CN(C)C(=O)NC(C)C)O3)cc1,-3,-2,x,x,x,3
COc1ccc(NC(=O)Nc2ccc3c(c2)C(=O)N([C@H](C)CO)C[C@@H](C)[C@H](CN(C)Cc2ccncc2)OCCCC[C@@H](C)O3)cc1,-1,-4,2,-13,x,-8
Cc1cccc(N(CC(=O)NC2CC2)S(=O)(=O)c2ccc(Cl)cc2)c1,5,x,-1,50*,-6,15
CCN(CC)c1ncnc2c1ncn2[C@H]1CN(Cc2ccccc2)C[C@@H](COC(C)=O)O1,x,x,1,-3,-10,-8
CCOc1ccc(CC(=O)Nc2cccc(-c3ccc4nnc(C)n4n3)c2)cc1,-34*,x,x,5,-7,0
SMILES,rRNA inh HTS,PGC1a acetyl inh,ERAP1 inh,DENV2 CPE rescue,CaV13 FRET inh,INS-1E GSIS act
O=C(c1ccc(Cl)cc1)C1CCCN(C(=O)c2csnn2)C1 (stereo not drawn),-10,-15,0,1,-7,4
NNc1nc(-c2ccccc2)c2ccccc2n1,-10,x,x,x,-4,44*
CCCNC(=O)N1C[C@@H](C)[C@@H](OC)CN(C)C(=O)c2ccc(NC(C)=O)cc2OC[C@@H]1C,2,-14,2,7,x,2
Cc1sc2ncn(CC(=O)Nc3ccccc3F)c(=O)c2c1-c1ccccc1,-28*,0,-1,-4,-5,9
CN1C(=O)c2cc(NC(=O)C3CCOCC3)ccc2OC[C@H]2O[C@H](CC(=O)NCc3ccc4c(c3)OCO4)CC[C@H]21,3,x,0,-1,x,6
COc1ccccc1/C=C1\SC(N2CCC(C)CC2)=NC1=O,-26,x,4,0,-4,-33
Cc1cc(Nc2ccc(Cl)cc2)nc(NCc2ccccc2)n1,x,0,x,x,-6,300*
CCCNC(=O)NC[C@H]1[C@H](c2ccc(C3=CCCCC3)cc2)[C@@H](CO)N1C(C)=O,1,-1,0,22*,x,-12
CCCC#Cc1ccc([C@H]2[C@@H](CO)N3CCCCN(Cc4ccncc4)C[C@H]23)cc1,3,-7,1,-25,x,-2
COc1ccc(CN(C)C[C@@H]2Oc3c(NS(=O)(=O)c4c(C)noc4C)cccc3C(=O)N([C@H](C)CO)C[C@@H]2C)cc1,5,-7,0,1,x,20
CO[C@@H]1CN(C)C(=O)c2ccc(NC(=O)c3ccccc3)cc2OC[C@@H](C)N(C)C[C@H]1C,-1,x,-1,17,x,14
O=C(NCC[C@@H]1CC[C@H](NS(=O)(=O)c2cccc(F)c2)[C@H](CO)O1)Nc1cc(F)ccc1F,-6,-9,3,5,x,-6
Cn1ccsc1=NC(=O)c1ccc(=O)[nH]c1,5,x,34*,-3,-3,2
OCCCNc1cc(-c2ccnc(Nc3cccc(Cl)c3)n2)ccn1,-20*,x,-1,-2,-10,-8
COc1ccc2c3c(n(C)c2c1)[C@H](CO)N(C(=O)Nc1ccccc1F)CC31CN(C)C1,5,-12,x,86*,x,-12

# Screening results (PubChem BioAssay)
